Records with an inconclusive call do not appear. A call without a number means that no potency is given here. Active and inactive are the calls of the source. The call rests on the fitted dose curve; in most records, active means well fitted inhibition curve with a large enough effect; inconclusive means small, poorly fitted or top-dose-only effect; inactive means flat fitted curve, though single readings scatter.
Potency means the concentration at half of the fitted maximal effect.

The assay has as its system astro (control astrocytes). Nature of the assay: Drug repurposing screens with cells derived from glioblastoma tumor samples (AID 1345199). Further: nearly all actives have a fitted effect of over 40% in size. To be noted: viability, ATP luminescence, 48 h; series mostly up to 45.9 µM. The method, then:
CD133+ cells were isolated from GBM patient biopsies and cultured as neurospheres. Neurospheres from four patients were used to screen the NCATS pharmaceutical collection (NPC) library of approved drugs and bioactive compounds. […] The neurospheres were incubated with drugs for 48 hours in 1536-well format, then assayed with an ATP content cell viability assay. […] These hits were cherry picked to confirm activity in the four original GBM lines screened plus three other slower growing GMB lines (unable to yield enough cells for a full primary screen). Variable activities of the confirmed primary hits in the different GBM patient lines were observed. The patient line 206 responded to the greatest number of compounds and line 923 responded to the least amount of active compounds.
For `CNC1(C)C2CCC(C2)C1(C)C` (stereo not given), the Potency entry is “inactive”.
With `CCCOc1ccccc1-c1nc2n[nH]nc2c(=O)[nH]1` the entry was “inactive”; with `CCc1c(C)[nH]c2c1C(=O)C(CN1CCOCC1)CC2` (stereo not given), “inactive”; with `C[n+]1cc2c3c(ccc2c2ccc4cc5c(cc4c21)OCO5)OCO3`, 4.47 µM (active).
With `CN(C)C(=O)Oc1ccc[n+](C)c1` the entry was “inactive”; with `CC(C(=O)O)c1ccc(CC2CCCC2=O)cc1` (stereo not given), “inactive”.
With `CN1CCN(C2=Nc3ccccc3Oc3ccc(Cl)cc32)CC1` the entry was “inactive”; with `Cc1nc2c([nH]1)c(=O)n(C)c(=O)n2Cc1ccco1`, “inactive”; with `NC(=O)N1c2ccccc2C=Cc2ccccc21`, “inactive”.
For `C[C@@H](O)[C@H]1C(=O)N2C(C(=O)O)=C(SCCN=CN)C[C@H]12`, the Potency entry was “inactive”.
Take `CCN(CC)CCCN(c1ccccc1)C1Cc2ccccc2C1`: the Potency was 12.6 µM (active).
With `CC1=NS(=O)(=O)c2cc(Cl)ccc2N1` the entry was “inactive”; with `O=C(O)CCCCCCCC(=O)O`, “inactive”; with `CC(C)[N+](C)(CCOC(=O)C1c2ccccc2Oc2ccccc21)C(C)C`, “inactive”.
With `COc1cc2c(cc1OC)-c1cc(=Nc3c(C)cc(C)cc3C)n(C)c(=O)n1CC2` the figure was 17.8 µM (active); with `CN(C)C(=O)Oc1cccc([N+](C)(C)C)c1`, “inactive”.
As for `CCn1nc(C(=O)O)c(=O)c2cc3c(cc21)OCO3`, the entry is “inactive”; as for `Cc1ccc(/C(=C\CN2CCCC2)c2ccccn2)cc1`, “inactive”.
As for `CC(C)COCC(CN(Cc1ccccc1)c1ccccc1)N1CCCC1` (stereo not given), the Potency was 35.5 µM (active).
On to `Cc1nc2sccn2c(=O)c1CCN1CCC(=C(c2ccc(F)cc2)c2ccc(F)cc2)CC1`, for which the Potency was 20 µM (active).
With `OCCN1CCN(CC/C=C2/c3ccccc3Sc3ccc(C(F)(F)F)cc32)CC1` the figure was 31.6 µM (active); with `O=C(O)CN(CCOCCOCCN(CC(=O)O)CC(=O)O)CC(=O)O`, “inactive”.
As for `NC/C=C/C(=O)O`, the entry is “inactive”; as for `CCN(Cc1ccncc1)C(=O)C(CO)c1ccccc1` (stereo not given), “inactive”.
With `Nc1c2c(nc3ccccc13)CCCC2O` (stereo not given) the entry was “inactive”; with `Cc1scc2c1N(C(=O)CN1CCN(C)CC1)c1ccccc1NC2=O`, “inactive”.
As for `CN(C(=O)CCCOc1ccc2[nH]c(=O)ccc2c1)C1CCCCC1`, the Potency result is “inactive”.
With `C[N+](C)(C)CCOC(=O)CCC(=O)OCC[N+](C)(C)C` the entry was “inactive”.
With `CCn1cc(C(=O)O)c(=O)c2cc3c(cc21)OCO3` the entry was “inactive”; with `COc1ccc(CN(CCN(C)C)c2ccccn2)cc1`, “inactive”.
Regarding `O=C(CCNNC(=O)c1ccncc1)NCc1ccccc1`, the Potency result is “inactive”.
As for `CN1CCN(CC(=O)N2c3ccccc3C(=O)Nc3cccnc32)CC1`, the entry is “inactive”; as for `CN=C(NC#N)NCCSCc1nc[nH]c1C`, “inactive”; as for `C=CCc1ccccc1OCC(O)CNC(C)C` (stereo not given), “inactive”.
Take `CCO/C([O-])=N/c1c[n+](N2CCOCC2)no1`: the Potency entry is “inactive”.
With `CN1C[C@H](C(=O)N[C@]2(C)O[C@@]3(O)[C@@H]4CCCN4C(=O)[C@H](Cc4ccccc4)N3C2=O)C[C@@H]2c3cccc4[nH]cc(c34)C[C@H]21` the entry was “inactive”.
As for `O=C(O)CN(CCN(CC(=O)O)CC(=O)O)CCN(CC(=O)O)CC(=O)O`, the entry is “inactive”; as for `c1cnc(N2CCN(Cc3ccc4c(c3)OCO4)CC2)nc1`, “inactive”; as for `CC(=O)[C@]1(O)Cc2c(O)c3c(c(O)c2[C@@H](O[C@H]2C[C@H](N)[C@H](O)[C@H](C)O2)C1)C(=O)c1ccccc1C3=O`, 0.398 µM (active).
With `CC(=O)OC(C)C[N+](C)(C)C` (stereo not given) the entry was “inactive”.

Values taken from PubChem BioAssay (NCATS).
